Data on seven compounds can be found in PubChem BioAssay (Tox21).

Structures are written as SMILES. Several values for one entry are separate records, joined by “and”; a condition that tells them apart may be missing. Equal values may be shown once. Results filed as inconclusive are left out. A structure can be active in one record and inactive in another. Activity calls are given as the source filed them. Unless noted, calls follow the shape of the full dose curve.

Test [1] is described as follows: Nuclear factor erythroid 2-related factor 2/antioxidant responsive element (Nrf2/ARE) small molecule agonists: qHTS cell viability counter screen in human keratinocytes (AID 1919968; active = well fitted curve in the direction sought with a large enough effect in the repeat runs; an effect the other way counts as inactive or inconclusive; also: nearly all actives have a fitted effect of over 55% in size; also: potency is read from the fitted curve at half-maximal effect). The essentials: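 In human HaCaT keratinocytes stably expressing an ARE-driven luciferase, compound exposure lasted 23 h at 37 C under 5% CO2. Viable cells are quantified with a protease-based fluorogenic reagent (CellTiter-Fluor) read 1 h after addition.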

A short description of test [2]: Nuclear factor erythroid 2-related factor 2/antioxidant responsive element (Nrf2/ARE) small molecule agonists: luciferase reporter gene qHTS assay in human keratinocytes (AID 1919969). Also: nearly all actives have a fitted effect of over 35% in size. Also: potency is read from the fitted curve at half-maximal effect. In general terms: In a reporter assay the amount or activity of a reporter protein is the signal.
The target of test [3] is Gonadotropin-releasing hormone receptor (Homo sapiens) (UniProt P30968). Nature of the test: Human gonadotropin-releasing hormone receptor (GnRHR) small molecule agonists, calcium flux assay in GnRHR-HEK293 cells (AID 1920063). Also: nearly all actives have a fitted effect of over 35% in size. An outline of the steps:
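Intracellular calcium rise is the read-out: engineered human GnRHR HEK293 cells, dye-loaded, are exposed to DMSO-dissolved compounds and fluorescence at Ex/Em 480/540 is tracked for 3 min.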

The nature of test [4]: p53 small molecule agonists, cell-based qHTS assay with human liver microsomes (AID 1963577).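 Also: p53 response element beta-lactamase reporter cells with liver microsomes plus NADPH.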 An outline of the steps:
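In this qHTS, p53 response-element beta-lactamase cells receive test compound together with a microsome/NADPH activating system (0.5 mg/mL final each) and are incubated 16 h at 37 C before LiveBLAzer fluorescence detection.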
A general note: Quantitative high-throughput screening tests each substance at several concentrations.

Test [5] can be described thus: p53 small molecule agonists, cell-based qHTS assay with rat liver microsomes (AID 1963578). The essentials:
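Agonist mode in p53RE-bla reporter cells, with compounds co-incubated 16 h at 37 C alongside 0.5 mg/mL rat liver microsomes and 0.5 mg/mL NADPH (final), followed by a 2 h LiveBLAzer detection step.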

A short description of test [6]: p53 small molecule agonists, cell-based qHTS assay with human liver microsomes: qHTS cell viability counter screen (AID 1963579). Also: nearly all actives have a fitted effect of over 45% in size. An outline of the steps:
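Metabolically activated exposure: compounds, human liver microsomes and NADPH (0.5 mg/mL final apiece) were added to p53RE-bla cells seeded 5 h earlier, left 16 h at 37 C, and then assessed for viability by CellTiter-Glo luminescence.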

Test [7] can be described thus: p53 small molecule agonists, cell-based qHTS assay with rat liver microsomes: qHTS cell viability counter screen (AID 1963580). Also: nearly all actives have a fitted effect of over 45% in size. The essentials:
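Counter screen for cytotoxicity under metabolic activation: rat liver microsomes and NADPH, 0.5 mg/mL final each, added with compounds to p53RE-bla HCT-116 cells; 16 h at 37 C, then ATP luminescence read.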

Test [8] can be described thus: p53 small molecule agonists, cell-based qHTS assay: qHTS cell viability counter screen (AID 1963581). Also: nearly all actives have a fitted effect of over 45% in size. An outline of the steps: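 Luminescence from CellTiter-Glo, reflecting ATP content, serves as the cytotoxicity measure; it is taken after the 2 h reporter substrate step in HCT-116 p53RE-bla cells dosed for 16 h at 37 C.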
Test [9] in a line: cAMP Responsive Elements (CRE) small molecule agonists, cell-based qHTS assay (AID 1963590). The essentials:
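Compound exposure lasted 3 h at 37 C/5% CO2 in CRE-bla HEK 293T cells grown in assay medium with 10% dialyzed FBS and 25 mM HEPES. Reporter signal came from LiveBLAzer B/G FRET substrate, 2 h, room temperature.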

Test [10] is described as follows: cAMP Responsive Elements (CRE) small molecule antagonists, cell-based qHTS assay (AID 1963591; active = well fitted inhibition curve with a large enough effect in the signal ratio in the repeat runs, not every such curve was filed as active; the % refers to the signal ratio; also: potency is read from the fitted curve at half-maximal effect). An outline of the steps: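 Stimulation used NKH477 at a final 0.25 uM for 3 h in compound-treated CRE-bla HEK293T cells, seeded 18 h beforehand. Reporter activity was measured with LiveBLAzer B/G FRET substrate after 2 h at room temperature.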
Test [11] addresses Beta-2 adrenergic receptor (Homo sapiens) (UniProt P07550). The test can be described thus: Adrenergic beta2 receptor (ADRB2) small molecule antagonists, cell-based qHTS assay (AID 1963592). Also: series mostly up to about 92 µM; nearly all actives have a fitted effect of over 50% in size. The essentials:
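Assay format: CHO-ADRB2 cells, 18-20hr seeding at 37C/5% CO2, then compound plus 1nM isoproterenol agonist mix for 0.5hr RT. Homogeneous time-resolved fluorescence cAMP detection after 1hr, expressed as 665/615 nm ratio.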

For test [12], the target named is D(2) dopamine receptor (Homo sapiens) (UniProt P14416). Nature of the test: Dopamine D2 receptor (DRD2) small molecule agonists, cell-based qHTS assay (AID 1963594). Also: nearly all actives have a fitted effect of over 35% in size. The essentials: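 HEK293 cells stably expressing DRD2 were cultured 24 h at 37 C, then given Ro20-1724 (0.1 mM final) and compounds for 10 min at room temperature. NKH477 (200nM) was then added for 30 min. cAMP was read by HTRF.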
Sequence of D(2) dopamine receptor (Homo sapiens) (P14416 whole entry, looked up): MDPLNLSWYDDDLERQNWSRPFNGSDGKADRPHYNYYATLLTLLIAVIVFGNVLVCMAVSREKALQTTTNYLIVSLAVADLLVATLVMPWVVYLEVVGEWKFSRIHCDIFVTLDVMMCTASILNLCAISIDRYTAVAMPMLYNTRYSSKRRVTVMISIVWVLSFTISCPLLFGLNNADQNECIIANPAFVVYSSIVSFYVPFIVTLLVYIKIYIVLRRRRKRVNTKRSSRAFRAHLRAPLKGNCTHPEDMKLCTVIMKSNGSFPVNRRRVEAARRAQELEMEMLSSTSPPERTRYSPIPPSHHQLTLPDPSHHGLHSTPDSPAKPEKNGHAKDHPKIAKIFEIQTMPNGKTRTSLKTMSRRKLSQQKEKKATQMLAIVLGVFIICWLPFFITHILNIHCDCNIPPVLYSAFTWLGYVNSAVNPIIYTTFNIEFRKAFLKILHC

The target is the same in test [13]. The test can be described thus: Dopamine D2 receptor (DRD2) small molecule antagonists, cell-based qHTS assay (AID 1963595; active = well fitted inhibition curve with a large enough effect in the signal ratio in the repeat runs, with a control signal flat; the % refers to the signal ratio). An outline of the steps:
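HEK293 cells stably expressing DRD2, preincubated with 0.1 mM Ro20-1724 and compounds 10 min, were stimulated with 200 nM NKH477 plus 12 nM quinpirole for 30 min at room temperature; cAMP measured by HTRF (665/620 nm).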

The target in test [14] is KiSS-1 receptor (Homo sapiens) (UniProt Q969F8). The test can be described thus: Human kisspeptin (KISS1R) small molecule agonists, calcium flux assay in KISS1R-HEK293 cells (AID 1920064; active = well fitted curve in the direction sought with a large enough effect in the repeat runs; an effect the other way counts as inactive or inconclusive). An outline of the steps: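 Concentration-response testing used 15 concentrations in triplicate on human KISS1R-expressing HEK293 cells. Calcium-dependent fluorescence (Ex/Em 480/540) was followed kinetically for 3 min after compound transfer.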
Sequence of KiSS-1 receptor (Homo sapiens) (Q969F8 whole entry, looked up): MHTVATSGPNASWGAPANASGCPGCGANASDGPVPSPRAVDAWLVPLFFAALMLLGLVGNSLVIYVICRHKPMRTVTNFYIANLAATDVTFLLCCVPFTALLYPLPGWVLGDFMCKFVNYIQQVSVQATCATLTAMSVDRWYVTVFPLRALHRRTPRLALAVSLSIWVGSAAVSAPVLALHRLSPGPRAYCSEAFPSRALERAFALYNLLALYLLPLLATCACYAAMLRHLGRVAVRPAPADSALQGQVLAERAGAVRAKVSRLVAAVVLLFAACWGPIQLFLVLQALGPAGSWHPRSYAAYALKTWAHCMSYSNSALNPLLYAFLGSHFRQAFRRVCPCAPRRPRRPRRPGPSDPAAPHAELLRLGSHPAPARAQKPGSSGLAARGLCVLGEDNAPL
(Calcium assays in cells follow changes in intracellular calcium, usually with a dye or a luminescent sensor.)

A short description of test [15]: p53 small molecule agonists, cell-based qHTS assay (AID 1963582; active = well fitted activation curve with a large enough effect in the signal ratio in the repeat runs, not every such curve was filed as active; the % refers to the signal ratio). An outline of the steps:
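After plating, p53RE-bla cells sat 5 h in the incubator; compounds or DMSO vehicle were pinned in; a 16 h incubation at 37 C followed; FRET substrate was added and, 2 h later at RT, fluorescence was measured.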

Test [16] has as its target 5-hydroxytryptamine receptor 2A (Homo sapiens) (UniProt P28223). Nature of the test: 5-hydroxytryptamine receptor 2A (HTR2A) small molecule agonists, cell-based qHTS assay (AID 1963587). Also: nearly all actives have a fitted effect of over 30% in size. An outline of the steps: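 HTR2A-CHO cells, plated 18 h at 37 C/5% CO2, dye-loaded 1 h at 37 C; compounds in DMSO added by pin tool (agonist mode). Intracellular calcium flux read as kinetic fluorescence on FDSS over 2 min at 1 s intervals.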

Test [17] addresses Muscarinic acetylcholine receptor M1 (Homo sapiens) (UniProt P11229). The test can be described thus: Cholinergic receptor muscarinic 1 (CHRM1) small molecule antagonists, cell-based qHTS assay (AID 1963588). Also: nearly all actives have a fitted effect of over 40% in size. Also: potency is read from the fitted curve at half-maximal effect. An outline of the steps: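 Compounds were tested at 15 concentrations in three independent runs. Dye-loaded CHRM1-CHO cells were exposed 5 min at room temperature before stimulation by acetylcholine added at 50nM. Intracellular calcium was read kinetically on FDSS for 3 min.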

Test [18] has the same target. The test can be described thus: Cholinergic receptor muscarinic 1 (CHRM1) small molecule agonists, cell-based qHTS assay (AID 1963589). Also: nearly all actives have a fitted effect of over 35% in size. An outline of the steps:
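Fluorescent calcium dye reports M1 activation in stably transfected CHO cells. Compounds, 15 concentrations, added after 1 h dye loading at 37 C; kinetic reading at 1 sec intervals.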

Test [19] addresses Beta-2 adrenergic receptor (Homo sapiens) (UniProt P07550). Nature of the test: Adrenergic beta2 receptor (ADRB2) small molecule agonists, cell-based qHTS assay (AID 1963593).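 Also: CHO cells stably overexpressing human ADRB2.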 An outline of the steps:
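CHO cells stably over-expressing ADRB2 were plated overnight at 37C, then dosed with compounds plus a stimulation mix containing 100uM IBMX and 25uM Ro-20-1724 for 0.5hr at room temperature. cAMP was measured by HTRF competition, 1hr.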

In test [20] the target is 5-hydroxytryptamine receptor 2A (Homo sapiens) (UniProt P28223). The test can be described thus: 5-hydroxytryptamine receptor 2A (HTR2A) small molecule antagonists, cell-based qHTS assay (AID 1963586). Also: nearly all actives have a fitted effect of over 45% in size. The essentials:
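CHO cells stably expressing human HTR2A were plated for 18 h at 37 C, then loaded with calcium dye for 1 h. Compounds were preincubated 5 min at room temperature before DOI (4 nM solution) was added. Kinetic fluorescence was read for 3 min.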

Sequence of 5-hydroxytryptamine receptor 2A (Homo sapiens) (P28223 whole entry, looked up): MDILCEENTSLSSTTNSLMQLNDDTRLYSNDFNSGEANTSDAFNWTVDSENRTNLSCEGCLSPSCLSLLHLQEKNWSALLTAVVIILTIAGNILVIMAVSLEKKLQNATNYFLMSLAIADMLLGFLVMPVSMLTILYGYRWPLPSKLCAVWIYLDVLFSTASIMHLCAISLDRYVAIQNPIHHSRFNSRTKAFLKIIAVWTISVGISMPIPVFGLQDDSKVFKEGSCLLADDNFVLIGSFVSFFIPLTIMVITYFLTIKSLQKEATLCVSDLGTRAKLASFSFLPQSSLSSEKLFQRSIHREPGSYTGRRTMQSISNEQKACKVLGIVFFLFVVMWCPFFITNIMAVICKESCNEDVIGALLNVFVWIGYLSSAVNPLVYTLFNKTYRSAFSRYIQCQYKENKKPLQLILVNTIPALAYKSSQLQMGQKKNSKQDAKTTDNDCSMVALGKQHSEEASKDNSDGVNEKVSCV
Sequence of Gonadotropin-releasing hormone receptor (Homo sapiens) (P30968 whole entry, looked up): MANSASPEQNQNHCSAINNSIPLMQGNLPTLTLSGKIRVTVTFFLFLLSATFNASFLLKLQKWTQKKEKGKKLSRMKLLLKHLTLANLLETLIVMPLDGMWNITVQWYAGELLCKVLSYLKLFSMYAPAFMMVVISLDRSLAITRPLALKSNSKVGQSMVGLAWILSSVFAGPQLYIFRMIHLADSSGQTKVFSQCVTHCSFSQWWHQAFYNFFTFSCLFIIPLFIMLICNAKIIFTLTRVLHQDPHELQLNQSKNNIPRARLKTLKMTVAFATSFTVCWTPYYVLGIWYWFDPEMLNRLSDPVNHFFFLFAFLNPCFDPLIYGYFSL
Sequence of Beta-2 adrenergic receptor (Homo sapiens) (P07550 whole entry, looked up): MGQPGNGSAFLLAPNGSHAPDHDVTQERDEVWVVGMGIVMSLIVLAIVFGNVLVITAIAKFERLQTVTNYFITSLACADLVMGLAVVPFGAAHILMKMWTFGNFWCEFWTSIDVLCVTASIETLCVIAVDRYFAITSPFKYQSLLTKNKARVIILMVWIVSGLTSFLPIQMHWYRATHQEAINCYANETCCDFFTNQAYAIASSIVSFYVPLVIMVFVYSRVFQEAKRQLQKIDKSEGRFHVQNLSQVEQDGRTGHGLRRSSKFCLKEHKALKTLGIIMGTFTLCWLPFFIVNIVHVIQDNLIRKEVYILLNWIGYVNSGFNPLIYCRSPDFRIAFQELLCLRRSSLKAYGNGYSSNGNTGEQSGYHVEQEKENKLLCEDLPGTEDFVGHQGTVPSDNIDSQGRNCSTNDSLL
Sequence of Muscarinic acetylcholine receptor M1 (Homo sapiens) (P11229 whole entry, looked up): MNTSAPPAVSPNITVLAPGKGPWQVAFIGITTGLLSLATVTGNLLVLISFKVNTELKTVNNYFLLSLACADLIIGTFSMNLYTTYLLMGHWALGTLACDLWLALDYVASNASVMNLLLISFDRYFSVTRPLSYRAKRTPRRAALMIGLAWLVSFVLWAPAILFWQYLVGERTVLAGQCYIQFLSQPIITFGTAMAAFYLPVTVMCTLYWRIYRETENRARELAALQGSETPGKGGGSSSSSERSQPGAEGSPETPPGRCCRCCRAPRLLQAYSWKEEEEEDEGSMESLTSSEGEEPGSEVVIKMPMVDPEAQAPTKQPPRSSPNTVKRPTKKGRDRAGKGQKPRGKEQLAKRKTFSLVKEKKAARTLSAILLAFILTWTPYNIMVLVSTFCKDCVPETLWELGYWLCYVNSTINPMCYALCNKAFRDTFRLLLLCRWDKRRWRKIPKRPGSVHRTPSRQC

`Nc1ncn([C@@H]2O[C@H](CO)[C@@H](O)[C@H]2O)c(=O)n1`: the Potency result in test [1], in test [3], in test [4], in [5], in test [6] and in test [7] was “inactive” throughout. For the same compound, the Potency entry in test [8], in test [9], in [11], in test [12] and in test [13] was “inactive” throughout. Besides, the Potency in test [2] was 30.6 µM (active) and 7.5 µM (active); in test [10], 40.3 µM (active).

Consider `CCCCCCCCCCCCCO`, for which the Potency result in test [1], in test [2], in [3], in test [14], in test [4] and in [5] was “inactive” each time. In addition, the Potency entry in test [6], in test [7], in test [15], in test [16], in test [17] and in test [18] was “inactive” in each case. The Potency entry in test [9], in test [10], in test [11], in test [19], in test [12] and in [13] was “inactive” each time.

Regarding `Cc1ccc(C)c(OCCCC(C)(C)C(=O)O)c1`, the Potency entry in test [1], in test [2], in test [3], in test [14], in [6] and in test [7] was “inactive” in each case. The Potency result in test [8], in test [10], in test [11], in test [19], in [12] and in [13] was “inactive” in each case.

On to `Cc1cc(Cc2ccc(N)c(C)c2)ccc1N`, for which the Potency entry in test [1], in test [2], in test [3], in test [14], in test [5] and in [6] was “inactive” throughout. The Potency entry in test [7], in test [8], in test [15], in test [20], in test [16] and in test [17] was “inactive” each time. For the same compound, the Potency result in test [18], in test [9], in test [10], in test [11], in [19] and in [12] was “inactive” in each case.

As for `C=CC(=O)OCCOCCOCCOCCOC(=O)C=C`, the Potency was 61.4 µM (active) and 48.1 µM (active) in [1]; 24.5 µM (active) and 27.1 µM (active) in test [2]. Also, the Potency result in test [3], in test [4], in test [5], in [6], in test [7] and in test [15] was “inactive” throughout. In addition, the Potency result in test [20], in test [16], in [17], in [18], in test [11] and in [12] was “inactive” each time. The Potency entry in test [13] was “inactive”.

For the compound `Nc1cc(Cl)c(N)c(Cl)c1`, the Potency entry in test [1], in [3], in [4], in test [5], in test [6] and in test [7] was “inactive” each time. Moreover, the Potency result in test [8], in test [15], in test [20], in [16], in test [17] and in test [18] was “inactive” in each case. Also, the Potency result in test [9], in test [10], in test [12] and in test [13] was “inactive” each time. Also, the Potency in [2] is 68 µM (active) and inactive.

As to `CC(C)(C)c1cccc(C(C)(C)C)c1O`, the Potency entry in test [1], in [2], in [3], in [4], in test [5] and in [6] was “inactive” in each case. Besides, the Potency result in test [7], in [15], in test [20], in [16], in test [18] and in [9] was “inactive” in each case. The Potency result in [10], in test [11], in test [12] and in test [13] was “inactive” throughout. Besides, the Potency in test [17] was 231 nM (active) and inactive.
